The full list was thinned out, with hits kept by preference.
RE007 growth inh: less growth of the S. pombe RE007 Vpr strain; S. pombe RE007 Vpr strain, BacTiter-Glo ATP luminescence, 24 h; Potency, µM (series often up to 92.2 µM), without a hit: at the highest dose activity change, negative = less growth, most hits filed as inhibitors; hit rate 0.21% among 360,000; AID 651644; active = well fitted falling curve with a large enough effect; inconclusive = small, poorly fitted or top-dose-only effect; inactive = no such curve, though single readings can be large or run the other way; note: potency is the fitted concentration of half-maximal effect; % is set by controls: 0 for no effect and ±100 for the full control effect; nearly all actives have a fitted effect of over 50% in size
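Fission yeast RE007 carrying one integrated HIV-1 vpr copy, seeded at OD 0.01 in PMG+AL medium with 23 nL pinned compound. Grown 24 h at 30 degrees; viability read by BacTiter-Glo luminescence after 5 min.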
Shiga toxin inh: Shiga toxin inhibition | inhibition, % at 38.7 µM | Vero cells, Shiga toxin protein synthesis inhibition reporter | hit rate 9.2% among 290,000; in the data active = inhibition mostly above about 28%, no sharp cut-off; inactive = mostly below about 43%; note: 0% is about no effect
CHX counter: affects cycloheximide protein synthesis inhibition readout, counter-screen; max response, %; hit rate 12% among 300,000; AID 2314; cell reporter, cycloheximide protein synthesis inhibition counterscreen; in the data active = max response mostly above about 13%, no sharp cut-off; inactive = mostly below about 14%; note: read at 38.3 µM for the half of the compounds with a filed dose; 0% is about no effect
TbPYK inhibitor: blocks Trypanosoma brucei pyruvate kinase; Potency, µM (highest dose often 76.8 µM), without a hit: top-dose activity, negative = inhibition, hits mostly inhibitors; Q57TT1; TbPYK enzyme, Kinase-Glo Plus ATP luminescence, 45 min; hit rate 0.12% among 410,000; AID 624173; note: potency is the fitted concentration of half-maximal effect; % is set by controls: 0 for no effect and ±100 for the full control effect; nearly all actives have a fitted effect of over 50% in size
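Luminescent Kinase-Glo Plus end-point after 45 min room-temperature reaction of T. brucei pyruvate kinase started with 130 uM ADP (final). Buffer TEA 50 mM pH 7.2 with KCl, MgCl2, BSA, Tween-20; titration-based qHTS with fitted concentration-effect curves.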
FBPA Giardia inh: Giardia lamblia aldolase inhibition | Potency, µM (series often up to 59.6 µM), for inactives: top-dose activity, negative = inhibition, most hits filed as inhibitors | purified Giardia FBPA | A8B2U2 | hit rate 0.71% among 290,000 | AID 2451; note: potency is the fitted concentration of half-maximal effect; % is set by controls: 0 for no effect and ±100 for the full control effect; nearly all actives have a fitted effect of over 55% in size
Target sequence (A8B2U2 whole entry, looked up): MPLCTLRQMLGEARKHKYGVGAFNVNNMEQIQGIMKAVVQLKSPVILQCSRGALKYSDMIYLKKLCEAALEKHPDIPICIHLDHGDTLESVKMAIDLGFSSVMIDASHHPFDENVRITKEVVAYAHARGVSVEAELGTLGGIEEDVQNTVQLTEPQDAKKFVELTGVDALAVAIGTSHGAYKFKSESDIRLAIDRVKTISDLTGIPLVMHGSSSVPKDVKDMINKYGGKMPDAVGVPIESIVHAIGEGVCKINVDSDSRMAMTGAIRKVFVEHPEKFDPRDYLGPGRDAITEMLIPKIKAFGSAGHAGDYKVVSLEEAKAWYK
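Giardia FBPA (40 nM reagent) was preincubated 10 min at RT with compound (up to 57.5 uM final), then substrate plus GAPDH/TPI/NAD/arsenate coupling system with diaphorase/resazurin was added; resorufin fluorescence (525/598 nm) was read after 20 min.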
LmPK inhibitor: LmPK (Leishmania mexicana) enzyme inhibition | purified LmPK, Kinase-Glo ATP luminescence, 1 h | Potency, µM (top dose mostly 57.5 µM), for the others: top-dose activity change, negative = inhibition, hits mostly inhibitors | hit rate 0.37% among 290,000; note: potency is the fitted concentration of half-maximal effect; % is set by controls: 0 for no effect and ±100 for the full control effect
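qHTS format; LmPK 0.1 nM; substrates PEP 0.5 mM and ADP 0.1 mM. One-hour room-temperature incubation, then coupled luciferase luminescence; 0.5 nM enzyme wells mark activation.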
Numbers without * were called inactive; ? = inconclusive; · = no result shown; + = active, no number; [ ] = another dose, or the depositor's remark. Unless noted, calls come from the whole dose curve; as a rule, active = well fitted curve in the direction sought with a large enough effect; inconclusive = small, poorly fitted or top-dose-only effect, or another doubt; inactive = no such curve, though single readings can be large; an effect the other way counts as inactive or inconclusive.

SMILES	RE007 growth inh	Shiga toxin inh	CHX counter	TbPYK inhibitor	FBPA Giardia inh	LmPK inhibitor
Cc1cc(C)n(-c2nnc(NC(C)(C)C)nn2)n1	·	54*	26*	-3%	-13%	-29%
CCNc1ccc(C(=O)O)cc1N	-19%	61*	32*	-13%	-18%	2%
O=C(Cn1nc(-c2ccccc2)nc(Cc2ccccc2)c1=O)Nc1ccc(Cl)cc1	·	·	·	0%	·	·
Cc1ccccc1NC(=O)CSc1nnc(-c2cccc(Cl)c2)o1	·	·	·	1%	·	·
Cc1[nH]c2ccccc2c1/C=N/NC(=O)c1cccc(Br)c1	4%	40	26*	0%	7%	-2%
COc1ccc2nc(/C(C#N)=C\c3ccc(Oc4ccc([N+](=O)[O-])cn4)cc3)[nH]c2c1	-17%	-5	-6	-6%	2%	-4%
O=C(N/N=C1\CC(c2ccccc2)Oc2ccccc21)c1ccc(O)cc1 (centres undefined)	4%	118*	40*	7%	4%	-5%
O=C(CNCc1cccs1)Nc1ccc(OC(F)(F)F)cc1	18%	82*	20*	5%	?	-1%
CC(=O)Nc1ccccc1OCC(=O)c1cc(C)n(Cc2cccs2)c1C	6%	127*	66*	4%	0%	4%
CC1CC(C)CN(C(=O)COC(=O)c2ccc3c(c2)OCO3)C1 (centres undefined)	2%	·	·	3%	·	·
O=C(Nc1cccc(Cl)c1)N1N=CCC1c1ccccc1 (centres undefined)	-8%	10	-3	2%	-8%	4%
CCOc1nc(C)ccc1-c1noc(-c2ccccc2OC)n1	?	39	24*	-9%	0%	-5%
CN(c1nc(-c2ccccc2)cs1)C1CCS(=O)(=O)C1 (centres undefined)	-20%	61*	20*	-19%	3%	3%
Cc1cc(C)n(-c2ccc(C(=O)Nc3sccc3C(N)=O)cc2)n1	0%	47*	35*	3%	-17%	2%
COc1ccc(-n2cc(-c3ccc(Cl)cc3)[nH]c2=S)cc1	1%	13	13*	-38%	0%	-1%
c1ccc(-c2ccc(OCCCn3cncn3)cc2)cc1	2%	61*	41*	4%	-17%	-10%
CC(NC(=O)CCCN1C(=O)CCn2nc(-c3cn(C)c4ccccc34)cc21)c1ccccc1 (centres undefined)	·	·	·	3%	·	·
CCOc1ccc(Nc2ccc(C(=O)O)cc2[N+](=O)[O-])cc1	7%	-6	1	15%	11%	0%
COc1ccc(C(=O)NCCc2ccc(F)cc2)cc1OC	1%	25	27*	-1%	1%	-1%
COc1ccccc1/C=C/C=N/N1CCN(c2ccccn2)CC1	-29%	-9	-4	1%	-26%	-2%
Cc1ccc(OCC(=O)Nc2ccccc2-c2ccccc2)cc1	-3%	83	56	3%	-1%	2%
Cc1c(Cl)cccc1NC(=O)Nc1nnc(N(C)C2CCCCC2)s1	·	·	·	4%	·	·
O=C(NNC(=S)Nc1ccc(F)c(Cl)c1)c1ccccc1Br	10%	43*	12	-11%	14%	2%
O=C(CSC1=NCCS1)Nc1nc2c(s1)CCCC2	2%	99*	39*	0%	-26%	1%
CCOC(=O)CSc1nc2ccc(NC(=O)COc3ccc(F)cc3)cc2s1	·	·	·	1%	·	·
SMILES	RE007 growth inh	Shiga toxin inh	CHX counter	TbPYK inhibitor	FBPA Giardia inh	LmPK inhibitor
COC(=O)c1ccc(OCC2c3cc(OC)c(OC)cc3CCN2C(=O)Cc2ccccc2)cc1 (centres undefined)	·	·	·	-4%	·	·
CN1C(=O)CC(C)(c2ccccc2)C1=O (centres undefined)	·	·	·	-5%	·	·
S=C(Nc1ccccc1)N1N=CCC1c1ccccc1 (centres undefined)	-11%	78*	26*	-8%	-11%	-1%
Cc1cccc(NC(=O)C2Cc3ccccc3O/C2=N\O)c1 (centres undefined)	0%	63*	27*	-10%	2%	4%
c1ccc(Oc2cccc(OCCn3cncn3)c2)cc1	16%	11	-2	2%	?	-14%
CN(CCc1ccccn1)C1CC(=O)N(c2ccc(Cl)cc2)C1=O (centres undefined)	3.2µM*	20	-4	1%	-2%	-2%
O=C(Nc1ccc(-c2nc3ccccc3o2)cc1)c1ccc(N2C(=O)C3C4C=CC(C4)C3C2=O)cc1 (centres undefined)	-4%	42*	22*	2%	8%	2%
COc1cccc(Cn2c(=O)c(-c3cccc(F)c3)nc3cncnc32)c1	·	·	·	2%	-2%	·
CC(C)(C)OC(=O)N/N=C/c1ccc(Br)cc1	1%	105*	40*	-1%	-3%	-3%
O=C(Nc1ccc(N2CCOCC2)c(Cl)c1)C1CCCCC1	4%	129	52*	5%	13%	3%
COc1ccccc1NC(=O)CSc1nnnn1C1CCCCC1	1%	1	-5	0%	·	-4%
N#Cc1c(NC(=O)CCCC(=O)O)sc2c1CCCCC2	-15%	112*	34*	-11%	-2%	-2%
O=C(N/N=C1/C[C@@H](O)[C@@H](O)[C@@H]2[C@@H]3C(=O)N(C[C@@H]4CCCO4)C(=O)[C@H]3CC[C@H]12)OCc1ccccc1	·	·	·	·	-1%[12.9 µM]	·
CCOC(=O)c1cc(-c2ccccc2)n(CC(=O)N(C)c2ccc(OC)cc2)c1C	·	·	·	1%	·	·
Clc1ccccc1CSc1cc2c(nn1)-c1ccccc1CC2	9%	165*	42*	3%	1%	2%
COC(=O)C(CC(=O)c1ccc(Cl)cc1)c1ccc(C)cc1 (centres undefined)	3%	+	20	1%	0%	-8%
COc1ccc(OC)c(-c2cc(C(=O)N3CCc4ccccc4C3)no2)c1	-12%	-11	8	-7%	-9%	2%
CCc1ccc(C(=O)NC2=NC(c3cc(OC)ccc3OC)CC(=O)N2)cc1 (centres undefined)	·	·	·	0%	·	·
CCOc1nc(NC(=O)NS(=O)(=O)Oc2ccccc2)nc(-c2ccccc2)n1	·	·	·	-2%	·	·

High-throughput results: PubChem, National Center for Advancing Translational Sciences (NCATS)
